From PubChem
NSD2 inh = inhibitors of human histone methyltransferase NSD2; O96028; NSD2 peptide methylation, AlphaScreen, 120 min; inhibition, % at 12.5 µM; actives 0.54% (n = 310,000); AID 743445; in the data active = inhibition above about 50%
RAD54 inh = inhibitors of human RAD54 branch migration. Q92698. RAD54 Holliday junction branch migration, FAM/BHQ fluorescence. inhibition, % at 10.4 µM. actives 0.14% (n = 360,000). AID 602329;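 active = mean normalized replicate activity at least 40 and at least half of replicates scoring 40 or more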;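 also: inhibitors cause a drop in the FAM fluorescence signal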
CASP6 VEID inh = blocks human caspase-6 cleavage activity; actives 0.53% (n = 350,000); inhibition, % at 12.5 µM; purified caspase-6, Z-VEID-R110 cleavage fluorescence;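 active = mean inhibition across replicates at least about 35%, with every replicate also reaching that limit, limit read from the data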
RAD52 anneal inh = blocks human RAD52 DNA annealing; P43351; inhibition, % at 18.7 µM; actives 0.46% (n = 360,000); recombinant RAD52 DNA annealing, FRET fluorescence;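 active = every replicate showing at least 50% inhibition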
N-glyco inh = N-linked glycosylation inhibition | D54 ERlucT glycosylation luciferase reporter, 24 h; percent of 100 nM tunicamycin response | reporter increase, % at 12.5 µM | actives 0.23% (n = 360,000);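 active = mean luciferase reporter signal, scaled so untreated is 0 and the glycosylation-blocking control 100, at or above a set limit in every replicate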;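 also: luciferase carries N-glycosylation sites so blocking glycosylation raises the light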
AlphaScreen art = AlphaScreen assay artifact in NSD2 counter-screen. AC35, µM (doses to about 10 µM). shares compounds with NSD2 inh. actives 9.4% (n = 1,500). AlphaScreen artifact counterscreen, preloaded methylated H4 peptide. AID 1053174; call rule not given here
Each line names hits and unclear results; the compound was inactive in the other large screens (follow-up assays come after a bar, where shown). Hits are enriched below; roughly 1.2% of the tested compounds scored in any of these assays.

CCOc1ccc(C(=O)/C=C/c2cc(OC)c(OC)c(OC)c2)cc1	none
CCc1nnc(NC(=O)CSc2ccc(-c3ccco3)nn2)s1	none (no result: NSD2 inh, RAD54 inh)
O=C(c1cccc(F)c1)N1CC2(C1)[C@@H](c1ccccc1)[C@H](CO)N2C(=O)C1CCC1	none (no result: NSD2 inh, RAD54 inh, N-glyco inh)
Cn1c(CSCc2ccccc2)nnc1SCC(=O)Nc1nccs1	NSD2 inh 120 (no result: CASP6 VEID inh, RAD52 anneal inh) | AlphaScreen art inactive
CCOc1ccc(NC(=S)N2CCC(NC(=O)C3CCCCC3)CC2)cc1	NSD2 inh 57 (no result: RAD54 inh) | AlphaScreen art inactive
CC1(C)Cc2sc3c(=O)[nH]c(=S)[nH]c3c2CO1	NSD2 inh 75 (no result: RAD54 inh) | AlphaScreen art inactive
C[C@H]1CN([C@@H](C)CO)C(=O)c2cccc(NC(=O)Nc3ccc4c(c3)OCO4)c2O[C@@H]1CN(C)S(=O)(=O)c1cn(C)cn1	none (no result: NSD2 inh, N-glyco inh)
COC(=O)c1cc(NC(=O)Nc2cc(OC)ccc2OC)cc(C(=O)OC)c1	NSD2 inh 120 (no result: CASP6 VEID inh, RAD52 anneal inh) | AlphaScreen art inactive
CC(CN1CCN(CCOCCO)CC1)CN1c2ccccc2Sc2ccc(Cl)cc21 (stereo not given)	none
CN1CCC/C1=C/C=C1\SC(=S)NC1=O	NSD2 inh 53 (no result: RAD54 inh) | AlphaScreen art inactive
O=C(NC1CCCc2ccccc21)c1ccccc1OC(F)F (stereo not given)	NSD2 inh 94.9 | AlphaScreen art inactive
COc1ccc(NC(=O)Nc2ccc3c(c2)CC(=O)N([C@@H](C)CO)C[C@@H](C)[C@@H](CN(C)C(=O)Nc2ccc(C(F)(F)F)cc2)O3)cc1	none (no result: NSD2 inh, CASP6 VEID inh, RAD52 anneal inh, N-glyco inh)
O=C(CC1SC2=NCCN2C1=O)Nc1ccccc1 (stereo not given)	NSD2 inh 115.2 (no result: CASP6 VEID inh, RAD52 anneal inh) | AlphaScreen art inactive
CC(C)C#Cc1ccc2c(c1)O[C@H](CN(C)Cc1cncnc1)[C@H](C)CN([C@@H](C)CO)S2(=O)=O	none (no result: NSD2 inh, N-glyco inh)
CCOC(=O)c1cc(S(=O)(=O)Nc2ccc(OC)cc2OC)cn1C	NSD2 inh 56 | AlphaScreen art inactive
C[C@@H]1CCCCO[C@@H](CN(C)CC2CC2)[C@H](C)CN([C@@H](C)CO)C(=O)c2cc(NC(=O)c3ccncc3)ccc2O1	none (no result: NSD2 inh, N-glyco inh)
COc1ccc(/C=C2\N=C(C(C)(C)C)OC2=O)c(OC)c1	NSD2 inh 91 | AlphaScreen art inactive
C[C@@H]1CN([C@H](C)CO)C(=O)CCCn2cc(nn2)CO[C@@H]1CN(C)C(=O)Nc1ccc(N2CCN(C)CC2)cc1	none (no result: NSD2 inh, N-glyco inh)
CN(C(=O)CSc1nc(-c2ccc(C(C)(C)C)cc2)c(C#N)c(=O)[nH]1)C1CCCCC1	NSD2 inh 60, CASP6 VEID inh 35 | AlphaScreen art inactive
Cc1ccc(NC(=O)C[n+]2ccn(C3=C([O-])c4ccccc4C3=O)c2)cc1	NSD2 inh 89 (no result: RAD54 inh) | AlphaScreen art inactive
COc1ccc(CN(C)C[C@@H]2OCCCC[C@@H](C)Oc3ccc(NC(=O)NC4CCCCC4)cc3C(=O)N([C@@H](C)CO)C[C@H]2C)cc1	none (no result: NSD2 inh, N-glyco inh)
CC(C)(C)c1[nH]nc2c1C(C1C=CCCC1)C(C#N)=C(N)O2 (stereo not given)	NSD2 inh 127 (no result: CASP6 VEID inh, RAD52 anneal inh) | AlphaScreen art inactive
CC1(C)Cc2c(c(-c3ccco3)[nH]c(=O)c2C#N)CO1	NSD2 inh 58 (no result: CASP6 VEID inh, RAD52 anneal inh) | AlphaScreen art inactive
O=C(NCCCN1CCCCCC1)c1cc2c(=O)oc3ccccc3c2s1	none
CC(Oc1ccc(Cl)cc1Cl)C(=O)NC(Cc1ccccc1)C(=O)O (stereo not given)	NSD2 inh 53 (no result: RAD54 inh) | AlphaScreen art inactive
O=C(Nc1ccccc1)OCCCCOC(=O)Nc1ccccc1	NSD2 inh 55 | AlphaScreen art inactive
CCCC(=O)Nc1ccc2c(c1)OC[C@H](C)N(Cc1cccc(F)c1)C[C@H](C)[C@@H](OC)CN(C)C2=O	none (no result: NSD2 inh, RAD54 inh, N-glyco inh)
O=C(C[C@@H]1CC[C@H]2NC[C@H](O)COC[C@@H]2O1)NCCN1CCCC1	none (no result: NSD2 inh, RAD54 inh, N-glyco inh)
C[C@@H]1CN([C@@H](C)CO)C(=O)CCCn2cc(nn2)CO[C@@H]1CN(C)S(=O)(=O)c1ccc2c(c1)OCCCO2	none (no result: NSD2 inh, N-glyco inh)
CN(CCc1ccccc1)C1CCCN(S(=O)(=O)N(C)C)C1 (stereo not given)	NSD2 inh 53.2 | AlphaScreen art inactive
